Source: PubChem BioAssay
An excerpt weighted towards active compounds, which were near 4% of everything screened.
D1 antag = Antagonist of Human D 1 Dopamine Receptor: qHTS. D(1A) dopamine receptor (Homo sapiens), P21728. HEK293 TREx D1 cells, calcium flux, dopamine EC80; active compounds read low. activity change, negative = inhibition, % at 10 µM. 3.2% of 360,000 active. AID 504652, 2011; in the data active means activity change below about -30%; further: on the % scale 0 is the no-effect control and ±100 the full control effect
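Compound effects on dopamine-evoked calcium signalling were measured in tetracycline-induced HEK293 Trex D1 cells. Dopamine at EC80 followed a 180 s compound pre-read, and fluorescence was tracked kinetically for 180 s more.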
TRHR PAM = qHTS for Small Molecule Agonists and Allosteric Enhancers of Human TRH Receptor: Primary Screen for Enhancers | Thyrotropin-releasing hormone receptor (Homo sapiens), P34981 | TRHR cells, fluo-8 calcium fluorescence, EC20 TRH enhancement | enhancement, % at 2 µM | 0.66% of 360,000 active; in the data active means enhancement above about 30%; further: 0% is about no effect
Target sequence (P34981 whole entry, looked up): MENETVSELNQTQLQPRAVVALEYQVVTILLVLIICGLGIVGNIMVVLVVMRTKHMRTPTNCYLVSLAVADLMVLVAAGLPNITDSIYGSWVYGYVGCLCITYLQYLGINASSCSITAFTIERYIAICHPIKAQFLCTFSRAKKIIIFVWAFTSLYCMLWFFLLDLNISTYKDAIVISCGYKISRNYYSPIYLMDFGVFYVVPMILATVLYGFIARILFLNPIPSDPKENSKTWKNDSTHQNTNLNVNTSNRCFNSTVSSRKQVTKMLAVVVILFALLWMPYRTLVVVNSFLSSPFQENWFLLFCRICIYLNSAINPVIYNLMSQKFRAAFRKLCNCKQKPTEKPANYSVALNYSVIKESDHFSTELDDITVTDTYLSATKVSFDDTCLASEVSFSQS
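Enhancer read-out: after compound pinning and an initial kinetic agonist-mode read, an EC20 of TRH (10 nM final) was injected and fluo-8 calcium signal (Ex 480/Em 530) followed at 1 s/cycle for 100 cycles in TRHR-expressing cells.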
D1 potentiator = Potentiators of Human D1 Dopamine Receptor: qHTS. potentiation, % at 10 µM. 0.036% of 360,000 active. D(1A) dopamine receptor (Homo sapiens), P21728. HEK293 TREx D1 cells, calcium flux, dopamine EC20 potentiation. AID 504651, 2011; in the data active means potentiation above about 30%; further: 0% is about no effect
D1 agonist = Allosteric Agonists of the Human D1 Dopamine Receptor: qHTS; D(1A) dopamine receptor (Homo sapiens), P21728; HEK293 T-REx D1 cells, calcium flux, agonist mode; activation, % at 2 µM; 1% of 360,000 active; AID 504660, 2011; further: 0% is about no effect
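Tetracycline-induced HEK293 TREx D1 cells, force-coupled to calcium signalling, were dye-loaded with a no-wash calcium kit. Compound was pin-added after a 10 s baseline. Fluorescence was read kinetically at 1 cycle/s for 180 s, with calcium rises flagged as agonism.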
Glioma ERSR ind = qHTS for Inducers of the Endoplasmic Reticulum Stress Response (ERSR) in Human Glioma: qHTS; Potency, µM, without a hit: at the top dose activation, usual class: activators; AID 602332, 2012; U87-MG GRP78 promoter luciferase reporter, 16 h; 0.02% of 420,000 active; active means well fitted activation curve with a large enough effect; inconclusive means small, poorly fitted or top-dose-only effect; inactive means no such curve, though single readings can be large or run the other way; further: potency means the concentration at half of the fitted maximal effect; series mostly up to about 76 µM; % of control where 0% means no effect; nearly all actives have a fitted effect of over 35% in size
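Stably transfected U87-MG human glioma cells carrying a GRP78-based luminescent sensor were seeded at 1000 cells/well, pin-dosed with compounds and incubated 16 h. Luciferase reagent was then added, and end-point luminescence was read after 10 min at room temperature.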
TRHR agonist = qHTS for Small Molecule Agonists and Allosteric Enhancers of Human TRH Receptor: Primary Screen for Agonists. Thyrotropin-releasing hormone receptor (Homo sapiens), P34981. TRHR cells, calcium flux fluo-8, FDSS agonist mode. activation, % at 2 µM. 0.18% of 360,000 active. AID 493084, 2011; further: 0% is about no effect
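Agonist-mode FDSS calcium read (Ex 480/Em 530, 1 s cycles) in 1536-well TRHR cells with fluo-8 dye, after 10-cycle baseline and 23 nL compound addition; TRH at EC20 (10 nM final) added afterwards for the enhancer phase.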
* marks the source's active call; other numbers are inactive results; ? = inconclusive; nt = no result shown. Unless noted, no stated cut-off is given here; in the data, active means activation above about 30%; inactive means the rest.

SMILES	D1 antag	TRHR PAM	D1 potentiator	D1 agonist	Glioma ERSR ind	TRHR agonist
O=C(NCCCN=C1NS(=O)(=O)c2ccccc21)c1ccc(S(=O)(=O)N2CCCCC2)cc1	-35*	-5	-1	7	1%	-1
Cc1cccc(C)c1NC(=O)NCCCN1CCN(c2ccccc2)CC1	-36*	8	-12	1	-2%	0
COc1ccccc1CNC(=O)C1CCN(c2nc3ccc(C)cc3[nH]2)CC1	9	-6	0	1	-1%	0
O=C(CCc1c[nH]c2ccccc12)NCCc1ccc(Cl)cc1	-33*	-3	0	0	-2%	0
Cc1ccc(-n2cc(C(C)(C)C)[nH]c2=S)cc1	-46*	-5	-7	3	2%	0
Cc1ccc(-c2noc(CN(C(=O)c3cccs3)C(C)C)n2)cc1	-30*	7	0	3	-1%	0
CCCCc1nc(SCCN2CCOCC2)c2c(=O)n(C)c(=O)n(C)c2n1	-4	6	-6	2	0%	0
CCCc1cc(=O)[nH]c2nnc(SC(C)CC)n12 (configuration not stated)	nt	3	3	-3	-2%	0
O=C(CN1CCN(c2ccc(F)cc2)CC1)Nc1nnc(-c2ccccc2)s1	-7	-5	4	1	-2%	0
COc1cccc(N2CCN(C(=O)CCC(=O)c3ccc(Cl)s3)CC2)c1	-17	11	-6	-1	2%	-1
Cc1cccc(-c2nnc(NC(=O)c3ccc(Cl)cc3)o2)c1	0	28	6	57*	-4%	8
Cc1cc([N+](=O)[O-])ccc1NCc1ccc2ccccc2c1	2	-14	1	2	-1%	1
FC(F)(F)c1ccccc1-n1c(-c2ccco2)n[nH]c1=S	4	-1	32*	3	-9%	-1
CN(CC(=O)Nc1cccc(F)c1)C(=O)c1ccc(-c2cccc(C(F)(F)F)c2)o1	6	9	0	4	-4%	0
CN(C)S(=O)(=O)c1ccc2nnn(OCC(=O)NC3CCS(=O)(=O)C3)c2c1 (configuration not stated)	8	5	5	2	3%	0
O=C(COc1ccc(Cl)cc1Cl)Nc1ccccc1NS(=O)(=O)c1cccs1	-15	-3	3	7	5%	-1
CCN(CC)S(=O)(=O)c1ccc(O)c(C(=O)OCC(=O)NC2CCCC2)c1	-66*	-10	-9	0	5%	0
Cc1ccc(NC(=O)c2c(C)oc3ncn(C)c(=O)c23)cc1F	-1	-2	-4	5	-2%	1
COc1ccccc1N1C(=O)CC(N2CCN(c3ccc(Cl)cc3)CC2)C1=O (configuration not stated)	-17	1	-2	14	-1%	1
Cc1ccccc1OCC(=O)NNC(=O)C1CCCCC1C(=O)O (configuration not stated)	-24	3	-3	3	-1%	-1
O=C(NCCCSc1ccccc1)c1cnc(Cl)c(Cl)c1	-30*	-6	-7	12	-1%	0
Cc1cccc(N2CCN(C(=O)c3noc4c3CCCCC4)CC2)c1C	1	-8	-1	5	-1%	0
Cc1ccc(Nc2cc(C)c3ccc(O)cc3n2)cc1C	3	10	-19	33*	?	1
COc1ccc(/C(C)=N/NC(=O)c2nnn(-c3nonc3N)c2-c2cccs2)cc1	6	3	9	57*	-4%	2
COc1ccccc1C(=O)OCC(=O)NC12CC3CC(CC(C3)C1)C2	6	3	-5	0	1%	0
SMILES	D1 antag	TRHR PAM	D1 potentiator	D1 agonist	Glioma ERSR ind	TRHR agonist
O=C(NCc1ccccc1Cl)c1ccc(CS(=O)Cc2ccc(Cl)cc2)o1 (configuration not stated)	-46*	-7	6	3	-3%	0
CCOC(=O)c1nn(C)c(C)c1Cl	-44*	7	-7	6	-4%	0
NS(=O)(=O)c1ccc(CCNC(=O)c2ccc(Cl)nc2)cc1	2	1	-1	3	-1%	2
N/C(=N\OC(=O)c1cccc(C(F)(F)F)c1)c1cnccn1	11	2	-2	1	9%	0
CSc1ccc(CN2CCN(C(=O)c3ccc([N+](=O)[O-])cc3)CC2)cc1	-60*	-11	-10	9	-1%	0
CN(C)CCNC(=O)C(=O)Nc1ccc2c(c1)N(S(=O)(=O)c1cccs1)CCC2	-6	1	-1	56*	-3%	0
Cc1ccc(Cn2nnc3c(=O)[nH]c(C4CCN(C(=O)Cc5cccs5)CC4)nc32)cc1	-20	0	-3	-1	3%	0
CC(=O)C1=C(O)CCCC1=NCc1nc2ccccc2[nH]1	-34*	4	-7	7	-2%	-5
CC(C)Sc1nc2ccc(Br)cc2[nH]1	-33*	-3	-5	5	9%	-1
CN1CCC/C1=C/C=C1\SC(=S)NC1=O	10	10	-1	81*	0%	48*
COc1ccc(C)cc1NC(=O)CCS(=O)(=O)c1ccc2c(c1)CC(=O)N2C	-32*	12	-1	2	-1%	0
O=C(c1nc[nH]c1C(=O)N1CCc2ccccc2C1)N1CCc2ccccc2C1	-66*	7	-2	0	-1%	0
C#Cc1ccc(CN2CCC(Oc3cc(C(=O)NC4CC4)ccc3OC)CC2)cc1	-45*	-5	-11	4	-3%	1
Nc1c(-c2ccc(Cl)cc2)nnn1-c1ccccc1	-50*	-2	-7	-1	?	0
Cc1ccc(CCN2C(=O)CCC2(C)C(=O)NCc2cccnc2)cc1 (configuration not stated)	-20	-2	-3	0	-3%	0
O=C(Nc1ccc(Cl)c(Cl)c1)N1CCCCCC1	17	-3	3	5	6%	0
COc1ccc(NC(=O)CN(C)C(=O)c2cccc(-n3cccc3)c2)cc1	4	0	4	0	0%	-1
